# Screening results: PubChem, The Scripps Research Institute Molecular Screening Center
# Most compounds without a hit are left out; they make up all but 4.1% or so of the library.
# hcDAF-12 act: H. contortus DAF-12 activation, primary screen | HEK293 hcDAF-12 lit1-tk-luc reporter, luminescence; 0% DMSO, 100% Δ7-dafachronic acid | activation, % at 6.8 µM | 370,000 compounds, 1.4% hits;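 active means activation above the mean of all tested compounds plus 3 SD, cut at about 5.5% in these data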;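 further: 100% = response to 3 µM Δ7-dafachronic acid high control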
# DAX1 inh-1: inhibitors of human orphan nuclear receptor DAX1 (NR0B1); HEK293 Gal4-DAX1 luciferase reporter, luminescence; 340,000 compounds, 0.99% hits; P51843; inhibition, % at 6.75 µM; AID 504766;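 active means inhibition above the mean over all tested compounds plus 3 SD, cut at about 4.2% in these data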;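 further: 0% = DAX1-transfected cells with DMSO and 100% = empty-vector control cells with DMSO; inhibition shows as a rise in luminescence from relieved DAX1 repression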
# Target sequence (P51843 207-470 limits assumed): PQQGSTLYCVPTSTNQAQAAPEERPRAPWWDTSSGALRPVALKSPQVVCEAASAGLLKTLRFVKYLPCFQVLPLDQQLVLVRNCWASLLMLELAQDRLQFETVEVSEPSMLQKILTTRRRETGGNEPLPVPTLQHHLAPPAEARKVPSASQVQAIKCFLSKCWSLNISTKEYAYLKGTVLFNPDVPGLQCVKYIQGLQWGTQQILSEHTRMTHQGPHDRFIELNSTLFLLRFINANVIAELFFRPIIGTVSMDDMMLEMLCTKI
# DAX1 inh-2: blocks DAX1 repression of SF-1 activated StAR promoter; 370,000 compounds, 1.1% hits; inhibition, % at 6.8 µM; HEK293T StAR-luciferase reporter, SF-1/DAX-1 repression relief;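 active means inhibition above the mean over all tested compounds plus 3 SD, cut at about 3.6% in these data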;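 further: 0% = DAX-1 cells with DMSO and 100% = cells lacking DAX-1 with DMSO; higher inhibition means more luminescence from relief of DAX-1 repression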
# hgDAF12 agonist: hgDAF-12 agonism, primary luciferase screen; activation, % at 6.8 µM; 370,000 compounds, 1.8% hits; HEK293 GAL4-hgDAF12 UAS-luciferase reporter, agonist luminescence; normalized to butyrate control; AID 687014;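 active means activation above a cutoff set at the mean of all screened compounds plus 3 SD, cut at about 10% in these data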;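 further: 0% = DMSO wells and 100% = sodium butyrate wells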
# ssDAF-12 act: activators of S. stercoralis DAF-12 nuclear receptor | HEK293 ssDAF-12/GRIP1 lit1-tk-luc reporter, luminescence; % of 3 µM dafachronic acid response | activation, % at 6.8 µM | 370,000 compounds, 1% hits | AID 652126;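 active means activation above the mean over all tested compounds plus 3 SD, cut at about 0.9% in these data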;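 further: 0% = DMSO-only wells and 100% = 3 µM delta7-dafachronic acid wells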
# DAX1 inh confirm: NR0B1 (human) inhibition, confirmation. HEK293T StAR-promoter luciferase reporter, SF-1/DAX-1 repression. inhibition, % at 6.8 µM. AID 652134. 2,400 compounds, 87% hits. shares compounds with DAX1 inh-2;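 active means inhibition above the average of every tested compound plus 3 SD, cut at about 3.8% in these data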;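 further: 0% = DAX-1 cells with DMSO and 100% = no DAX-1 control cells with DMSO; active compounds raise luminescence by relieving repression of the StAR reporter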
# Target sequence (P51843 whole entry, looked up): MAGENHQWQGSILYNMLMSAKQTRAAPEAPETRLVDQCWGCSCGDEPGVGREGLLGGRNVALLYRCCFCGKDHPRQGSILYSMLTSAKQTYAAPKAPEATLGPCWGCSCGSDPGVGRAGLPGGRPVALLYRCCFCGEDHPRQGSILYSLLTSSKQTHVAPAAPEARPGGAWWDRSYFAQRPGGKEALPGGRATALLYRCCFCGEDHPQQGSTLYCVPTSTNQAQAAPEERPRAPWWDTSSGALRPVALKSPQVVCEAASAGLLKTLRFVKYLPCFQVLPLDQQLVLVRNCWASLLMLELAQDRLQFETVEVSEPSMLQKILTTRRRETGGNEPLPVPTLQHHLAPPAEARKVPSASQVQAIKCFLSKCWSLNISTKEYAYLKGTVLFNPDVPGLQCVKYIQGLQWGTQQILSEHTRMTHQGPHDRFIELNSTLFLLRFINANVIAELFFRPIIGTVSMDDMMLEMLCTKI
# SF1 AF2mut Luc: counter-screen for DAX1 inhibitors: nonselective inhibitors with SF-1 AF2 mutant | shares compounds with DAX1 inh-2 | HEK293 StAR-luciferase, luminescence | inhibition, % at 6.8 µM | 2,400 compounds, 78% hits;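 active means inhibition above the mean of all tested compounds plus 3 SD, cut at about 3% in these data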;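 further: 0% = DAX-1 transfected cells with DMSO and 100% = cells without DAX-1 with DMSO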
# LXRb hcDAF ctr: activates human LXR-beta, counter-screen for hcDAF-12 agonists; shares compounds with hcDAF-12 act; HEK293 Gal4-LXR tk-luc reporter, luminescence, 24 h; normalized: DMSO 0%, positive control 100%; activation, % at 6.8 µM; 3,400 tested, under 10 active;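 active means mean percent activation of the reporter above a cutoff set as the average over tested compounds plus their standard deviation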
# hcDAF12 ag: hcDAF-12 agonism, confirmation assay. shares compounds with hcDAF-12 act. HEK293 hcDAF-12 lit1-tk-luc reporter, luminescence; % of Δ7-dafachronic acid response. activation, % at 6.8 µM. 3,400 compounds, 61% hits;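 active means mean activation across triplicate tests above the threshold derived from the earlier primary screen, cut at about 5.5% in these data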;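 further: 0% = DMSO only wells and 100% = 3 µM Δ7-dafachronic acid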
# hgDAF12 conf: confirmation of H. glycines DAF-12 agonists. HEK293 GAL4-hgDAF12 luciferase reporter, agonist mode; percent of butyrate response. activation, % at 6.8 µM. AID 743050. shares compounds with hgDAF12 agonist. 3,300 compounds, 80% hits;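 active means mean activation over triplicate wells above the hit cutoff derived from the earlier primary screen, cut at about 11% in these data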;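 further: 0% = DMSO low control and 100% = 2 mM sodium butyrate high control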
# LXR ag 2: LXR-beta agonism as DAF-12 counter-screen; activation, % at 6.8 µM; 3,300 tested, under 10 active; shares compounds with hgDAF12 agonist; AID 743051; HEK293 Gal4-LXR luciferase reporter, 24 h;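 active means mean activation of the triplicate above a set limit carried over from the primary screen, none filed active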
# The depositor's hits bear a star; . = no result given.
SMILES,hcDAF-12 act,DAX1 inh-1,DAX1 inh-2,hgDAF12 agonist,ssDAF-12 act,DAX1 inh confirm,SF1 AF2mut Luc,hgDAF12 conf,LXR ag 2,others
CC(=O)Oc1ccc2c(=O)c(-c3ccccc3)coc2c1,1.5,0.2,5.9*,13.5*,-1.4,6.5*,4.0*,9.5,0.4,
O=C(CSc1nc2ccccc2n1Cc1ccccc1)NN=Cc1c[nH]c2ccccc12,3.4,.,-0.9,1.3,-0.6,.,.,.,.,
C=CCn1c(=O)c(C(=O)Nc2ccccc2S(N)(=O)=O)c(O)c2ccccc21,11.6*,1.3,5.8*,15.1*,1.1*,10.2*,4.0*,10.6*,0.5,LXRb hcDAF ctr=0.8;hcDAF12 ag=4.8
CCN1CCN(CCn2c(=S)[nH]c3ccccc3c2=O)CC1,-1.6,0.4,-0.1,0.9,-1.1,.,.,.,.,
O=C(CCl)NC1CCCCN(Cc2ccc(OC(F)(F)F)cc2)C1=O (stereo not drawn),-2.4,.,-4.3,-3.4,-1.9,.,.,.,.,
Cc1ccc(NC(=O)c2c(C)nc3ccccn23)cc1C,0.7,5.6*,5.8*,13.8*,-1.3,8.9*,6.1*,16.0*,0.5,
Cc1ccc(C=Cc2ccccn2)cc1,3.2,4.5*,7.5*,13.2*,-0.1,11.7*,4.9*,20.3*,0.7,
C=CCN=C1NC(c2ccc(Cl)cc2)C(C(=O)OC)=C(C)N1Cc1cccc(C(F)(F)F)c1 (stereo not drawn),-0.8,.,-0.2,4.3,-1.0,.,.,.,.,
C=CCNc1nc(-c2cc3ccccc3o2)cs1,9.1*,0.1,6.5*,18.4*,1.5*,14.2*,4.1*,17.8*,0.8,LXRb hcDAF ctr=1.6;hcDAF12 ag=8.3*
CC(=O)NC12CC3CC(C1)CC(C(=O)OCC(=O)c1cc(C)n(C)c1C)(C3)C2,6.7*,1.5,9.8*,16.4*,-0.2,11.4*,7.1*,13.6*,0.7,LXRb hcDAF ctr=1.4;hcDAF12 ag=6.2*
O=C1c2ccccc2S(=O)(=O)N1CC1CC(c2ccc(Cl)cc2)=NO1 (stereo not drawn),6.7*,1.5,4.8*,15.2*,0.4,14.1*,7.5*,13.8*,0.6,LXRb hcDAF ctr=0.8;hcDAF12 ag=2.5
COc1ccc(CNC(=O)/C=C/[C@H]2O[C@@H](n3cc(C)c(=O)[nH]c3=O)C[C@@H]2O)cc1,-0.6,.,0.7,1.4,-1.4,.,.,.,.,
O=C(CSc1ccccn1)N1CCc2ccccc21,1.7,0.9,6.9*,15.8*,0.0,12.3*,5.7*,13.6*,0.5,
Cc1ccc(-n2c(Cc3cccs3)nnc2SCC(=O)Nc2cccc3ccccc23)cc1,-2.3,.,-1.0,1.9,-1.5,.,.,.,.,
CC(/C=N/NC(=O)c1ccco1)=C\c1ccccc1,5.5,0.8,6.0*,17.7*,-0.2,17.9*,9.0*,14.1*,0.9,
Cc1cc(C)c2sc(NC(=O)C3=COCCO3)nc2c1,10.5*,2.0,14.1*,20.5*,0.2,9.5*,4.3*,16.7*,0.8,LXRb hcDAF ctr=1.2;hcDAF12 ag=4.6
COc1cc(C2C(C#N)=C(N)OC3=C2C(=O)CC(C)(C)C3)c([N+](=O)[O-])cc1OC (stereo not drawn),-0.4,0.7,-0.3,-2.1,-1.3,.,.,.,.,
CC(=O)c1cccc(N/C=C\C(=O)c2ccc(C)cc2)c1,9.6*,0.4,6.0*,19.6*,0.7,18.6*,8.5*,25.1*,1.1,LXRb hcDAF ctr=1.9;hcDAF12 ag=9.7*
CC(=O)C1=CCC(c2ccc(Cl)c(Cl)c2)N(S(=O)(=O)c2ccc(C)cc2)C1 (stereo not drawn),-0.6,.,-1.1,0.9,-0.8,.,.,.,.,
COc1cc(N2CCC(O)CC2)ccc1Nc1nnc(Cl)c(Nc2ccccc2S(C)(=O)=O)n1,.,-1.8,.,.,.,.,.,.,.,
O=C(/C=C/Nc1ccc(Br)cc1F)c1ccccc1,4.8,-1.5,2.5,2.2,-0.3,.,.,.,.,
O=C(NC1CCCCCCC1)c1cc(F)c(F)cc1Cl,2.4,2.1,2.0,8.1,-0.5,.,.,.,.,
O=c1c2ccccc2nc2n1CCc1c-2[nH]c2ccccc12,13.0*,4.9*,7.8*,25.2*,3.6*,19.0*,11.7*,23.6*,1.2,LXRb hcDAF ctr=2.0;hcDAF12 ag=13.9*
Cc1ccnn1CC(=O)N/N=C/c1c[nH]c2ccccc12,5.1,0.1,0.2,1.4,0.6,.,.,.,.,
Cc1cc(C)n2nc(-c3ccc(F)cc3)cc2n1,9.5*,3.3,6.6*,18.4*,2.9*,13.2*,8.5*,18.0*,0.6,LXRb hcDAF ctr=0.9;hcDAF12 ag=12.2*
SMILES,hcDAF-12 act,DAX1 inh-1,DAX1 inh-2,hgDAF12 agonist,ssDAF-12 act,DAX1 inh confirm,SF1 AF2mut Luc,hgDAF12 conf,LXR ag 2,others
N#Cc1ccc(Cn2ccc3ccc(-c4ccc5ccn(C(=O)C6CC6)c5c4)cc32)cc1,0.6,.,-0.2,2.1,-1.7,.,.,.,.,
COc1ccc(C(CC(=O)Nc2nccs2)C(C)C)cc1 (stereo not drawn),-1.8,0.9,-0.4,-2.2,-1.1,.,.,.,.,
O=C(NCCc1ccccn1)c1ccc(OC(F)F)cc1,3.9,2.7,5.4*,15.8*,-1.0,9.3*,3.8*,14.9*,0.5,
CCOc1ccc(NC(=O)CN(C)C(=O)Cc2ccc3c(c2)OCCO3)cc1OCC,-0.2,1.0,0.3,3.1,-1.8,.,.,.,.,
O=C(NN=Cc1ccc(Cl)cc1Cl)c1ccccc1,3.3,3.0,5.5*,17.5*,0.7,10.6*,5.8*,15.8*,0.8,
Cc1cc(C)n2c(NC3CCCC3)c(-c3cc4ccccc4o3)nc2n1,3.8,.,5.3*,16.9*,1.2*,4.2*,2.2,7.7,0.3,
COC(=O)[C@]12C[C@H](CC(=O)N3CCOCC3)C(=O)N(Cc3ccc(Cl)cc3Cl)C1=C[C@H](C1CCCC1)O[C@@H]2C,3.7,.,-0.4,4.1,-0.9,.,.,.,.,
COc1ccc(-c2cn3cc(C)ccc3n2)cc1Br,13.5*,-2.0,6.9*,19.7*,1.2*,18.8*,8.2*,20.3*,1.3,LXRb hcDAF ctr=1.3;hcDAF12 ag=6.5*
